Bioassay records (PubChem)
This is a sample that favours compounds with a hit; in the whole collection about 15% have one here.
Sm TGR inh: inhibitors of Schistosoma mansoni thioredoxin glutathione reductase; AID 485364; Potency, µM (doses to about 114 µM), without a hit: at the top dose activity change, negative = inhibition, usual class: inhibitors; purified TGR, DTNB reduction, TNB absorbance 405 nm; Q962Y6; hit rate 3% among 360,000; further: potency means the concentration at half of the fitted maximal effect; on the % scale 0 is the no-effect control and ±100 the full control effect; nearly all actives have a fitted effect of over 60% in size
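Kinetic colorimetric format: TGR-catalysed, NADPH-driven DTNB reduction monitored via TNB absorbance. Enzyme dispensed at 20 nM; compound exposure 15 min at room temperature before reaction start.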
Pf growth 48h: P. falciparum growth inhibition at 48 hours (one generation); hit rate 5.9% among 310,000; AID 504832; Potency, µM (titrated, usually from 28.7 µM), for inactives: at the top dose activity change, negative = inhibition, hits mostly inhibitors; P. falciparum luciferase growth in erythrocytes, 48 h; further: potency means the concentration at half of the fitted maximal effect; on the % scale 0 is the no-effect control and ±100 the full control effect
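Parasite viability was followed by luminescence of a genomically integrated firefly luciferase. Cultures held 0.1% parasitemia at 2% hematocrit (final), incubated under 5% CO2 at 37 C.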
HCV inhibitor: blocks hepatitis C virus. Potency, µM (titrated, usually from 41.8 µM), for the others: at the highest dose activity change, negative = inhibition, hits mostly inhibitors. Huh7.5.1 HCVcc-Cre infection, luciferase reporter, 44 h. AID 651820. hit rate 3.4% among 340,000; further: potency means the concentration at half of the fitted maximal effect; on the % scale 0 is the no-effect control and ±100 the full control effect
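Infectious HCV cell culture screen: compound-treated cells (1,000/well, pre-plated 4 h) are infected with HCVcc-Cre at roughly 0.5 moi and grown 44 h. Infection is quantified by luciferase signal after 15 min substrate incubation at room temperature.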
SARS PLP yeast: blocks SARS-CoV papain-like protease in a yeast assay; hit rate 0.19% among 330,000; S. cerevisiae expressing SARS-CoV PLpro, growth rescue; Potency, µM (doses to about 32.9 µM), for inactives: at the top dose activity, positive = growth rescue, actives largely listed as activators; calls by dose curve; further: potency means the concentration at half of the fitted maximal effect; 0% is about no effect; nearly all actives have a fitted effect of over 55% in size
Pf growth 96h: P. falciparum growth inhibition at 96 hours | P. falciparum luciferase reporter growth, 96 h | AID 504834 | Potency, µM (doses to about 28.7 µM), inactives show at the top dose activity change, negative = inhibition, most hits filed as inhibitors | hit rate 6.9% among 320,000; further: potency means the concentration at half of the fitted maximal effect; on the % scale 0 is the no-effect control and ±100 the full control effect
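Two-generation exposure (96 h) targets delayed-death phenotype. Reporter parasites carrying integrated firefly luciferase, in red cells at 2% hematocrit and 0.05% parasitemia final, kept at 37 C, 5% CO2; luminescence loss indicates inhibition.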
HCMV inh: human cytomegalovirus inhibition | HFF cells, HCMV-luciferase reporter, 72 h; active compounds read low | hit rate 4.5% among 410,000 | activity change, negative = inhibition, % at 57.5 µM; in the data active means activity change below about -60%; inconclusive means no clear call, values can overlap the other calls; inactive means above about -39%; further: on the % scale 0 is the no-effect control and ±100 the full control effect
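Steps: HFFs plated, 16 h 37C; compounds added; HCMV-luciferase added to MOI 1 PFU/cell; 72 h 37C; OneGlo reagent, 5 min room temperature; luminescence read, normalized to controls.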
* marks the source's active call; other numbers are inactive results; ! = a repeat was not active; [ ] = another dose, or the depositor's remark. Unless noted, the call rests on the fitted dose curve; in most records, active means well fitted curve in the direction sought with a large enough effect; inconclusive means small, poorly fitted or top-dose-only effect, or another doubt; inactive means no such curve, though single readings can be large; an effect the other way counts as inactive or inconclusive.

What do the screens show for `C[C@H](CO)N1C[C@H](C)[C@@H](CN(C)S(C)(=O)=O)Oc2c(NC(=O)Nc3ccc4c(c3)OCO4)cccc2C1=O`?
HCV inhibitor: 13%; SARS PLP yeast: 0%; HCMV inh: -20

How did O=c1oc2c(CN3CCOCC3)c(O)ccc2c2ccccc12 do in these assays?
Sm TGR inh: 0%; Pf growth 48h: inconclusive; HCV inhibitor: inconclusive; SARS PLP yeast: 3%; Pf growth 96h: inconclusive; HCMV inh: 29

Results for Cc1cccc(-c2cc(C(=O)NCc3ccccn3)c3ccccc3n2)c1 ?
Sm TGR inh: -1%; Pf growth 48h: inconclusive; HCV inhibitor: inconclusive; SARS PLP yeast: -8%; Pf growth 96h: inconclusive; HCMV inh: 20

What do the screens show for `CC(=O)c1c(C)n(CCO)c2ccc(O)cc12`?
Sm TGR inh: 2%; Pf growth 48h: 11%; HCV inhibitor: 7%; SARS PLP yeast: 2%; HCMV inh: 12

Results for COc1cc(OC)cc(-c2c(C#Cc3ccsc3)c3cc(-c4ccc5[nH]ccc5c4)ccc3n2C)c1 ?
Sm TGR inh: -4%; Pf growth 48h: inconclusive; HCV inhibitor: -4%; SARS PLP yeast: 0%; Pf growth 96h: inconclusive; HCMV inh: -1

What do the screens show for `Cc1ccc(CN2CCCN(Cc3ccc(Cl)cc3)S2(=O)=O)cc1`?
Sm TGR inh: -1%; Pf growth 48h: 37%; HCV inhibitor: 1%; SARS PLP yeast: -1%; Pf growth 96h: 0%; HCMV inh: 18

Results for O=C(NC1CCCCC1)C(c1ccc2ncccc2c1)N(Cc1ccccc1)C(=O)c1cccs1 (stereo unspecified) ?
Sm TGR inh: 1%; Pf growth 48h: 10µM*; HCV inhibitor: inconclusive; SARS PLP yeast: -7%; Pf growth 96h: inconclusive; HCMV inh: -62*

How did CCC(c1nnnn1-c1c(C)cccc1C)N1CCCN(Cc2ccc(F)cc2)CC1 (stereo unspecified) do in these assays?
HCMV inh: -12

What do the screens show for `CS(=O)(=O)c1ccc(C(=O)OCC(=O)NC23CC4CC(CC(C4)C2)C3)cc1[N+](=O)[O-]`?
Sm TGR inh: 2.8µM*; Pf growth 48h: 0%; HCV inhibitor: inconclusive; SARS PLP yeast: -13%; Pf growth 96h: -1%; HCMV inh: 35

Results for Cc1cc(NC(=O)CSc2nc3c(sc4ccccc43)c(=O)n2CCCN2CCOCC2)n[nH]1 ?
Sm TGR inh: 4%; HCV inhibitor: 5.6µM*; SARS PLP yeast: 11%; Pf growth 96h: inconclusive

What do the screens show for `CCOc1ccccc1C(=O)N/N=C/c1coc2ccc(Cl)cc2c1=O`?
Sm TGR inh: 5%; Pf growth 48h: 1%; HCV inhibitor: inconclusive; SARS PLP yeast: 4%; Pf growth 96h: inconclusive; HCMV inh: -74*

Results for CC(C)Cc1nc(S(=O)(=O)c2ccc(Cl)cc2)c(N2CCOCC2)o1 ?
Sm TGR inh: 2.2µM*; Pf growth 48h: -14%; HCV inhibitor: 4%; SARS PLP yeast: 4%; Pf growth 96h: 2%

Results for CN1Cc2c(N3CCOCC3)nc(SCc3ccccc3)c(C#N)c2CC1(C)C ?
Sm TGR inh: 12%; Pf growth 48h: 0%; HCV inhibitor: 10µM*; SARS PLP yeast: 18%; Pf growth 96h: 6%; HCMV inh: -21

Results for CCN(C(=O)CSc1nnc(Nc2cccc(C)c2C)s1)C1CCS(=O)(=O)C1 (stereo unspecified) ?
Sm TGR inh: 1%; Pf growth 48h: 8.3µM*; HCV inhibitor: 22%; SARS PLP yeast: inconclusive; Pf growth 96h: -102%; HCMV inh: -7

Results for CO[C@@]1(NC(=O)Cc2cccs2)C(=O)N2C(C(=O)O)=C(COC(N)=O)CS[C@@H]21 ?
Sm TGR inh: 35µM*; Pf growth 48h: -9%; HCV inhibitor: inconclusive; SARS PLP yeast: 1%; Pf growth 96h: -21%

Results for CCCCn1c(=O)[nH]c2nc3cc(NC(C)=O)ccc3nc2c1=O ?
Sm TGR inh: -1%; Pf growth 48h: 15µM*; HCV inhibitor: 14%; SARS PLP yeast: 0%; Pf growth 96h: 2%; HCMV inh: -10

What do the screens show for `COc1ccc(C2C(=O)N(C3CCCCCC3)CC(=O)N2Cc2ccc(C)cc2)cc1OC` (stereo unspecified)?
Sm TGR inh: 7%; HCMV inh: -26

How did O=CN1Cc2[nH]c3ccccc3c2N(c2ccc(Cl)cc2)C1=O do in these assays?
Sm TGR inh: 4%[11.4 µM]; HCV inhibitor: 0%; SARS PLP yeast: -3%; Pf growth 96h: 9.3µM*; HCMV inh: 65

What do the screens show for `NS(=O)(=O)c1cccc(NS(=O)(=O)c2ccc(/C=C/C(=O)O)cc2)c1`?
Sm TGR inh: 25µM*; Pf growth 48h: 2%; HCV inhibitor: 28%; SARS PLP yeast: 3%; Pf growth 96h: 25%; HCMV inh: -8

Results for O=C(NCC(c1cccnc1)N1CCN(c2ccc(F)cc2)CC1)c1ccco1 (stereo unspecified) ?
Sm TGR inh: -6%; Pf growth 48h: 0%; HCV inhibitor: inconclusive; SARS PLP yeast: -1%; Pf growth 96h: -5%; HCMV inh: 34

Results for O=C(CCC(=O)Nc1ccccc1Cl)NNC(=S)Nc1ccccc1C(F)(F)F ?
Sm TGR inh: -9%; Pf growth 48h: 18%; HCV inhibitor: 20%; SARS PLP yeast: -6%; Pf growth 96h: 2.1µM*; HCMV inh: -25

What do the screens show for `COc1cc(OC)c(NC(=O)Cn2c(=O)nc(-c3ccccc3)c3ccccc32)cc1Cl`?
Sm TGR inh: -3%; HCMV inh: 10

How did CC(C)C(=O)NC(=S)Nc1ccccc1N1CCN(C(=O)c2ccc(Cl)cc2)CC1 do in these assays?
Sm TGR inh: inconclusive; Pf growth 48h: 1.5µM*; HCV inhibitor: 3%; SARS PLP yeast: 0%; Pf growth 96h: -28%; HCMV inh: 1

What do the screens show for `COc1cc([N+](=O)[O-])ccc1NC(=O)N1CCCCCC1`?
Sm TGR inh: 32µM*; Pf growth 48h: inconclusive; HCV inhibitor: inconclusive; SARS PLP yeast: -3%; Pf growth 96h: -7%; HCMV inh: inconclusive

What do the screens show for `COc1ccc(CSc2cccc3cccnc23)cc1[N+](=O)[O-]`?
Sm TGR inh: -2%; Pf growth 48h: 69%; HCV inhibitor: -2%; SARS PLP yeast: 7%; Pf growth 96h: 6.6µM*; HCMV inh: -3

How did COc1ccccc1NS(=O)(=O)c1cccc(C(=O)N/N=C(\C)c2ccc(-n3ccnc3)cc2)c1 do in these assays?
Sm TGR inh: -9%; HCV inhibitor: -15%; SARS PLP yeast: 11%; Pf growth 96h: 13µM*; HCMV inh: 31

Results for O=C(NCCCN1CCCC1)Nc1ccc(F)cc1 ?
Sm TGR inh: 6%; Pf growth 48h: 20%; HCV inhibitor: 0%; SARS PLP yeast: 0%; Pf growth 96h: -22%; HCMV inh: 21

Results for COc1ccc(C[C@H]2CN3C(=NC[C@@H]3Cc3ccc(O)cc3)N2C[C@H](C)NC(=O)c2ccc(C)c(Br)c2)cc1 ?
Sm TGR inh: 40µM*; Pf growth 48h: 1.5µM*; HCV inhibitor: inconclusive; SARS PLP yeast: 1%; Pf growth 96h: 0.83µM*

What do the screens show for `CCn1c(SCC(=O)N/N=C/c2c[nH]c3ccccc23)nnc1-c1ccc(C(C)(C)C)cc1`?
Sm TGR inh: -19%; Pf growth 48h: inconclusive; HCV inhibitor: inconclusive; SARS PLP yeast: 10%; Pf growth 96h: 10µM*; HCMV inh: -75*
